Only some compounds are listed: those with a hit (about 4.9% of all), similar ones and a draw of the others.
Beta cell apopt: blocks beta cell apoptosis; INS-1E cytokine-induced death, ATP luminescence, 48 h; percent of positive-control rescue, neutral wells zero; protection from apoptosis, % (test concentration not listed); 300,000 compounds, 0.8% hits; AID 435005;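 active means Every replicate reaches about 75%, or at least half do and their mean reaches it too, limit read from the data; inconclusive means At least half of replicates reach the limit but their mean does not; inactive means Under half of replicates reach the limit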;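 further: 0% = cytokine-treated negative control wells and 100% = positive control rescue; higher means more ATP so stronger rescue from cytokine killing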
Mdm2 MdmX PPI: inhibitors of human Mdm2/MdmX interaction; O15151+Q00987; SaOS-2 split-luciferase Mdm2/MdmX complementation, luminescence; inhibition, % at 8 µM; 330,000 compounds, 3% hits;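 active means inhibition of at least 50% at 8 µM in the primary screen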
CSC inhib: blocks cancer stem cells. cancer stem cell-like cells viability, luminescence. inhibition, % at 7.5 µM. 300,000 compounds, 1.1% hits; in the data active means inhibition above about 75%; inconclusive means no clear call, values can overlap the other calls; tested in HMLE shEcad cells
PP5 primary: blocks human protein phosphatase 5 activity. P53041. purified PP5c, OMFP substrate fluorescence. 320,000 compounds, 0.18% hits. inhibition, % at 6.7 µM. AID 1987;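 active means inhibition above the campaign's mean inhibition across all tested compounds plus 3 SD, cut at about 9.5% in these data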;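 further: 0% = DMSO only and 100% = 100 µM cantharidin control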
PP1 inh: blocks human PP1-alpha phosphatase, a PP5 counter-screen. P62136. purified PP1alpha, OMFP fluorescence. inhibition, % at 6.7 µM. 320,000 compounds, 0.9% hits. AID 2235;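 active means inhibition above the mean inhibition of all tested compounds plus 3 SD, computed separately for each screening campaign, cut at about 15% in these data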
Target sequence (P62136 whole entry, looked up): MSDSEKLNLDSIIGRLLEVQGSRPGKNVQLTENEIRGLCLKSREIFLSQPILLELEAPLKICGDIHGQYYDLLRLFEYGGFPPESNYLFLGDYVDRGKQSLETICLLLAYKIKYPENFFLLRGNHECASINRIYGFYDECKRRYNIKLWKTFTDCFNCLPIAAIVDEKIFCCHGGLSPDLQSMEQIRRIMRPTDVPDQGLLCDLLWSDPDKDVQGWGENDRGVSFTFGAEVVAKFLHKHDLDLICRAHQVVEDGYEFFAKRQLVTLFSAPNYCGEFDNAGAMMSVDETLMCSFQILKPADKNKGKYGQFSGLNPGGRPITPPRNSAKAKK
Calb FLC: affects C. albicans growth with fluconazole | C. albicans CaCi-2 (fluconazole-resistant clinical isolate) + fluconazole, Alamar Blue growth, 48 h | growth inhibition, % (test concentration not listed) | 300,000 compounds, 0.57% hits | AID 1979;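 active means growth inhibition above about 58% in most replicates, limit read from the data, passing the limit was not always enough; inconclusive means exactly half the replicates above a set limit; inactive means most replicates below a set limit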;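 further: all wells also contain fluconazole at 8 µg/ml as a sub-toxic cotreatment; 0% = median of DMSO wells and 100% = median of geldanamycin control wells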
Mdm2 MdmX conf: confirmation of human Mdm2/MdmX interaction inhibitors; shares compounds with Mdm2 MdmX PPI; Mdm2-MdmX binding, luminescent assay; inhibition, % at 8 µM; 10,000 compounds, 55% hits; in the data active means inhibition above about 40%
FLuc counter: full-length luciferase inhibition in Mdm2/MdmX counter-screen; SaOS-2 full-length luciferase counterscreen, luminescence; inhibition, % at 8 µM; shares compounds with Mdm2 MdmX PPI; 6,200 compounds, 77% hits;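 active means mean inhibition at 8 µM reaching about 37%, which flags the compound as non-specific, limit read from the data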;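 further: p53-null SaOS-2 cells with luciferase driven by a doxycycline-inducible promoter; compound on cells about two nights before reading with doxycycline added after day one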
* marks the source's active call; other numbers are inactive results; ? = inconclusive; . = no result given.

SMILES	Beta cell apopt	Mdm2 MdmX PPI	CSC inhib	PP5 primary	PP1 inh	Calb FLC	Mdm2 MdmX conf	others
CCNC(=O)COC(=O)c1csc2c1CCCC2	-7	7	-24	2	-2	-6	.
COc1cccc(Cn2c(-c3nonc3N)nc3ccccc32)c1	30	54*	54	4	6	-4	56*	FLuc counter=70*
COc1ccc(C(=O)/C=C/c2cccc(OCc3ccccc3)c2)cc1CSCC(=O)O	0	37	13	1	1	27	.
CN1CCN(C(c2ccc(C(F)(F)F)cc2)c2ccc3cccnc3c2O)CC1 (stereo not drawn)	81*	74*	98*	3	14	97*	73*	FLuc counter=28
COc1cc(N(C(=O)Cc2cccs2)C(C(=O)NC2CCCCC2)c2ccc(C)cc2)ccc1-n1cnnn1 (stereo not drawn)	16	84*	0	0	-3	9	19
CCCCN(CC)CCCNC(=O)c1cc2c(=O)n(C)c3ccccc3c2n1C	9	69*	3	-1	1	-1	23
NC(=O)N=Nc1c2[nH]c3ccccc3nc-2c2ccccc12	62	82*	58	-1	-5	-9	52*	FLuc counter=65*
CC(=O)c1c(C)oc2ccc(N(C(C)=O)S(=O)(=O)c3ccc(F)cc3C)cc12	8	28	1	0	-3	4	.
CCCCCCc1cc2cc(C(=O)Nc3ccccc3OC)c(=O)oc2cc1O	19	95*	19	0	-1	-1	9
CCN=c1scc(-c2ccccc2)n1/N=C/c1ccccn1	39	85*	29	1	-5	20	66*	FLuc counter=127*
CCc1ccc(Nc2nc(N)nc(CSc3nnnn3-c3ccccc3)n2)cc1	-8	60*	23	1	16*	-4	62*	FLuc counter=48*
O=C(CCNC(=O)c1ccc([N+](=O)[O-])cc1)Nc1cccc(S(=O)(=O)N2CCOCC2)c1	2	-12	11	-1	-4	.	.
COc1ccc(-c2cn[nH]c2-c2ccc(OCc3ccccc3)cc2O)cc1	-11	78*	102*	4	-1	-7	77*	FLuc counter=55*
Nc1nnc(-c2cn(-c3ccccc3)nc2-c2ccc(Cl)cc2)o1	-1	58*	11	1	1	-10	25
O=C(Nc1nc(-c2ccccn2)cs1)c1cc(S(=O)(=O)N2CCOCC2)ccc1F	.	53*	.	1	9	.	29
CCOC(=O)c1ccc(NC(=O)c2sc3nc(N4CCOCC4)c4c(c3c2N)CCCC4)cc1	-2	16	-6	1	-3	?	.
CCCc1cc(-c2nc(N)ncc2-c2csc(C)n2)c(O)cc1OC	-4	21	-5	5	0	?	.
Cc1ccc([C@@H]2[C@@H]3C(=O)N(c4ccccc4)C(=O)[C@@H]3[C@]3(C)C(=O)N(Cc4ccc(-c5ccccc5)cc4)CC(=O)N23)o1	3	-18	15	4	1	4	.
COC(=O)C1=C(C)N(Cc2ccccc2)C(=NCc2ccc3c(c2)OCO3)N[C@H]1c1ccccc1	-6	56*	5	.	.	.	8
COc1ccc(CC(=O)Nc2ccc(/C(C)=N/NC(=O)c3cccc([N+](=O)[O-])c3)cc2)cc1	-3	57*	-3	2	4	-1	-4
O=c1[nH]c2ccc(Cl)cc2c(O)c1-c1ccccc1	-8	-3	9	1	-3	30	.
O=C(NNc1c2ccccc2nc2ccccc12)C12CC3CC(CC(C3)C1)C2	13	68*	6	0	-3	-12	4
O=S(=O)(c1ccc(NC(=S)N/N=C/c2ccc(N3CCOCC3)cc2)cc1)N1CCOCC1	10	-4	-1	1	5	1	.
O=C(OCC(=O)N1CCN(C(=O)c2ccco2)CC1)c1ccc(Cl)nc1	-1	-30	-10	.	.	.	.
C[C@]12CCC(O)CC1=CCC1C2CC[C@]2(C)/C(=N\NC(N)=S)CCC12 (stereo partly drawn)	-10	5	-19	2	-1	-6	.
SMILES	Beta cell apopt	Mdm2 MdmX PPI	CSC inhib	PP5 primary	PP1 inh	Calb FLC	Mdm2 MdmX conf	others
O=C(Nc1cccc(-c2ccc(N3CCCCC3)nn2)c1)c1ccco1	14	-141	.	3	0	29	.
O=C(CCCN1C(=O)/C(=C/c2ccccc2OC(F)F)SC1=S)Nc1cccnc1	-4	85*	-13	.	.	.	59*	FLuc counter=22
O=Nc1c(O)n(Cc2ccccc2)c2ccccc12	-9	23	-15	0	-1	-19	.
COc1ccc(O)c(/C=N/NC(=O)c2ccc(OCc3cccc(Br)c3)cc2)c1	93*	68*	91*	3	0	63*	69*	FLuc counter=33
CCc1cccc(CC)c1NC(=S)NCCc1c(C)[nH]c2ccc(C)cc12	42	71*	18	3	3	-17	51*	FLuc counter=54*
O=c1c(-n2cncn2)c[nH]n1-c1cccc(Cl)n1	5	19	-3	2	-4	-9	.
O=C(N/N=C/c1sc(N2CCOCC2)nc1-c1ccccc1)c1ccc(O)cc1	13	-12	-3	5	-2	-2	.
COc1cc2c(cc1OC)CN(C(=O)c1cccc(S(=O)(=O)N3CCc4ccccc43)c1)CC2	1	90*	34	4	7	.	59*	FLuc counter=86*
COc1ccc(-c2sc3cc4c(cc3c2-c2ccc(OCCN3CCCCC3)cc2)OCO4)cc1	.	70*	.	.	.	.	24
CCc1cc2c(=O)[nH]c(-c3ccccn3)nc2s1	66	72*	.	-3	2	20	26	FLuc counter=46*
COc1cccc(C(CNC(=O)C(c2ccccc2)c2ccccc2)N(C)C)c1 (stereo not drawn)	-8	11	-4	2	-2	0	.
Cc1ccc2nc(C)cc(N/N=C/c3cccc(O)c3)c2c1	2	12	4	4	0	0	.
COc1ccc(CCNC(=O)N[C@@H](Cc2ccccc2)C(=O)O)cc1	-5	3	3	-1	1	-11	.
CN1CCN(C(=O)CCN2C(=O)/C(=C/c3ccc(F)cc3)SC2=S)CC1	-50	35	65	0	-4	-22	.
CCOc1cccc(/C=N/NC(=O)c2cc(C3CC3)[nH]n2)c1O	96*	59*	128*	3	4	-3	26
CCOc1ccc(NC(=S)N=Nc2c(O)[nH]c3ccccc23)cc1	20	64*	-18	2	2	-12	28
